Test results published in publication PMC5700166.

What was measured:
[1] = molecular target: T1, GST-Nv-NF-kB (Ser allele) (Nematostella vectensis, UniProt A7UNT2 2-411); assay: protein-binding microarray (PBM); PBM: ~300 nM protein, 6 mM HEPES pH 7.8, 80 mM KCl, 0.5 mM EDTA, 0.5 mM EGTA, 6% glycerol, 35 ng/ul poly-dIdC, 1% milk, 1 h, room temperature; Ap Aiptasia and Nv Nematostella (sea anemones) / Co Capsaspora / Aq Amphimedon (sponge) / Dm Drosophila / Hu human; RHD is the Rel homology domain; high values mean tight binding; details: dsDNA, one strand shown
T1 sequence: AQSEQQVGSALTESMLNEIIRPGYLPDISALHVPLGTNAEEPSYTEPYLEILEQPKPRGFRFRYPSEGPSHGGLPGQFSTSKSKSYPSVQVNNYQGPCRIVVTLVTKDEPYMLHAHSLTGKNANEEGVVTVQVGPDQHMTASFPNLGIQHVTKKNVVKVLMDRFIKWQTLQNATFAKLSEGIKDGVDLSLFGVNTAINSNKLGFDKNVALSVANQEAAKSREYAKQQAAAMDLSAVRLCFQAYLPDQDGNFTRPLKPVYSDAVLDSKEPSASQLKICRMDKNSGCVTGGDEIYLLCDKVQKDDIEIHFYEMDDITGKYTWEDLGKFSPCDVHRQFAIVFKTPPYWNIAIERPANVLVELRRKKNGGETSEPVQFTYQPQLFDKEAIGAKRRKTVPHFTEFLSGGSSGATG

GST-Hu-p50 = GST-Hu-p50 (Homo sapiens, UniProt P19838 7-356); assay: as above; details: dsDNA, one strand shown
GST-Hu-p50, sequence (P19838 7-356): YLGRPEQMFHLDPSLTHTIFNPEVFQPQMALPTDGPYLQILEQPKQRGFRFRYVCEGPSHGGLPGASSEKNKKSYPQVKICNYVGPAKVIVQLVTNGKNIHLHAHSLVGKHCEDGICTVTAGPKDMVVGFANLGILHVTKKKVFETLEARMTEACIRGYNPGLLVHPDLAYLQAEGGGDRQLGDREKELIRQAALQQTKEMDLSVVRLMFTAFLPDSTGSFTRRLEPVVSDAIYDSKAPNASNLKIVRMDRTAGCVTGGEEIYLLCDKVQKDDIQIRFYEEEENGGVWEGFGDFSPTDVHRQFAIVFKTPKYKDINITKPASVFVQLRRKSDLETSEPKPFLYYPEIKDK

Sequence | binding signal [1] | binding signal (GST-Hu-p50)
CCGATTAACATCAGTAACTCCCTTGATGTTAATCGGGTCTTGATTCGCTTGACGCTGCTG | 2.17 z-score | 2.5 z-score
CCGATTAACATCAGGAATGTACCTGATGTTAATCGGGTCTTGATTCGCTTGACGCTGCTG | 3.2 z-score | 2.14 z-score
CCGATTAACATCAGAAATCCCACTGATGTTAATCGGGTCTTGATTCGCTTGACGCTGCTG | 1.91 z-score | 2.66 z-score
CCGATTAACATCAAATTTTCCCATGATGTTAATCGGGTCTTGATTCGCTTGACGCTGCTG | 6.42 z-score | 4.19 z-score
CCGATTAACATCAGGGGAAGGGATGATGTTAATCGGGTCTTGATTCGCTTGACGCTGCTG | 5.77 z-score | 3.4 z-score
CCGATTAACATCAGGAACGTCCCTGATGTTAATCGGGTCTTGATTCGCTTGACGCTGCTG | 2.75 z-score | 2.12 z-score
CCGATTAACATCAGTAATTCCCATGATGTTAATCGGGTCTTGATTCGCTTGACGCTGCTG | 3.61 z-score | 3 z-score
CCGATTAACATCAGCTTGGGAAATGATGTTAATCGGGTCTTGATTCGCTTGACGCTGCTG | 1.58 z-score | 1.1 z-score
CCGATTAACATCACGGAATACCCTGATGTTAATCGGGTCTTGATTCGCTTGACGCTGCTG | 3.97 z-score | 3.41 z-score
CCGATTAACATCAAATTTCCCGCTGATGTTAATCGGGTCTTGATTCGCTTGACGCTGCTG | 4.85 z-score | 3.98 z-score
CCGATTAACATCAGAAATCCCGATGATGTTAATCGGGTCTTGATTCGCTTGACGCTGCTG | 2.04 z-score | 2.55 z-score
CCGATTAACATCAGGCTTCCCCCTGATGTTAATCGGGTCTTGATTCGCTTGACGCTGCTG | 6.08 z-score | 5.25 z-score
CCGATTAACATCAGAGAAACCCCTGATGTTAATCGGGTCTTGATTCGCTTGACGCTGCTG | 4.24 z-score | 5.09 z-score
CCGATTAACATCAGGGACCTCCCTGATGTTAATCGGGTCTTGATTCGCTTGACGCTGCTG | 1.67 z-score | 3.27 z-score
CCGATTAACATCACGCAACCCCCTGATGTTAATCGGGTCTTGATTCGCTTGACGCTGCTG | 4.87 z-score | 5.03 z-score
CCGATTAACATCACGAGATTCCCTGATGTTAATCGGGTCTTGATTCGCTTGACGCTGCTG | 3.97 z-score | 2.64 z-score
CCGATTAACATCAGAACTTCCCATGATGTTAATCGGGTCTTGATTCGCTTGACGCTGCTG | 2.2 z-score | 1.47 z-score

Sequence | binding signal [1] | binding signal (GST-Hu-p50)
CCGATTAACATCAATTACCCCCCTGATGTTAATCGGGTCTTGATTCGCTTGACGCTGCTG | 5.22 z-score | 4.35 z-score
CCGATTAACATCAAGAATTCCCGTGATGTTAATCGGGTCTTGATTCGCTTGACGCTGCTG | 5.52 z-score | 4.39 z-score
CCGATTAACATCAATTTTTCCCATGATGTTAATCGGGTCTTGATTCGCTTGACGCTGCTG | 5.77 z-score | 3.53 z-score
CCGATTAACATCAGGGAAATATATGATGTTAATCGGGTCTTGATTCGCTTGACGCTGCTG | 5.62 z-score | 4.03 z-score
CCGATTAACATCAATCGTCCCCCTGATGTTAATCGGGTCTTGATTCGCTTGACGCTGCTG | 4.3 z-score | 3.44 z-score
CCGATTAACATCAGGGGAGAATATGATGTTAATCGGGTCTTGATTCGCTTGACGCTGCTG | 6.21 z-score | 4.46 z-score
CCGATTAACATCAATCACCCCCATGATGTTAATCGGGTCTTGATTCGCTTGACGCTGCTG | 2.78 z-score | 3.76 z-score
CCGATTAACATCAGGCCCCCCCCTGATGTTAATCGGGTCTTGATTCGCTTGACGCTGCTG | 3.9 z-score | 4.51 z-score
CCGATTAACATCACCTTGGGAAATGATGTTAATCGGGTCTTGATTCGCTTGACGCTGCTG | 2.17 z-score | 2.17 z-score
CCGATTAACATCAGATACCCCCCTGATGTTAATCGGGTCTTGATTCGCTTGACGCTGCTG | 4.05 z-score | 4.1 z-score
CCGATTAACATCACGTATTTCCCTGATGTTAATCGGGTCTTGATTCGCTTGACGCTGCTG | 4.49 z-score | 3.02 z-score
CCGATTAACATCAACATCCCCCCTGATGTTAATCGGGTCTTGATTCGCTTGACGCTGCTG | 5.5 z-score | 4.91 z-score
CCGATTAACATCAGGGATCACCCTGATGTTAATCGGGTCTTGATTCGCTTGACGCTGCTG | 1.43 z-score | 2.48 z-score
CCGATTAACATCACCCATCCCCCTGATGTTAATCGGGTCTTGATTCGCTTGACGCTGCTG | 4.96 z-score | 4.2 z-score
CCGATTAACATCAGGCCGTCCCCTGATGTTAATCGGGTCTTGATTCGCTTGACGCTGCTG | 3.43 z-score | 3.86 z-score
CCGATTAACATCAATTCCCGTACTGATGTTAATCGGGTCTTGATTCGCTTGACGCTGCTG | 1.96 z-score | 1.41 z-score
